Records with an inconclusive call do not appear. Active and inactive are the calls of the source. Calls come from the whole dose curve.
The compounds below were run against Vitamin D3 receptor (Homo sapiens) (UniProt P11473) (assay: qHTS assay to identify small molecule agonists of the vitamin D receptor (VDR) signaling pathway (AID 743222)). Details: HEK293T VDR-UAS-bla, beta-lactamase FRET ratio, 16 h; series mostly up to 63.5 µM.
Description: National Center for Advancing Translational Sciences [NCATS]
NIH Chemical Genomics Center [NCGC]
U.S. Environmental Protection Agency [EPA]
National Institutes of Environmental Health Sciences [NIEHS]
National Toxicology Program [NTP]
U.S. Food and Drug Administration [FDA]
The vitamin D receptor (VDR), a member of nuclear hormone receptor superfamily, plays a critical role in calcium homeostasis and bone metabolism. It is also involved in cell differentiation and growth, and thrombogenicity.
Tox21 Assay Protocol Summary:
VDR-bla cells were dispensed at 2,000 cells/6 uL/well into black wall/clear-bottom 1536-well plates using a Multidrop Combi (Thermo Fisher Scientific, Waltham, MA) dispenser. After the assay plates were incubated at a 37C and 5% CO2 for 4 h, 23 nL of compounds dissolved in DMSO, positive controls or DMSO only was transferred to the assay plate by a Pintool station (Kalypsys, San Diego, CA). The plates were incubated at 37C and 5% CO2 for 16 h. After 1 uL of LiveBLAzerTM B/G FRET substrate was added using a Bioraptr Flying Reagent Dispenser (FRD) workstation (Beckman Coulter, Indianapolis, IN, USA), the plates were incubated at room temperature for 2 h, and fluorescence intensity was measured by an Envision plate reader (PerkinElmer, Shelton, CT).

Sequence of Vitamin D3 receptor (Homo sapiens) (P11473 whole entry, looked up): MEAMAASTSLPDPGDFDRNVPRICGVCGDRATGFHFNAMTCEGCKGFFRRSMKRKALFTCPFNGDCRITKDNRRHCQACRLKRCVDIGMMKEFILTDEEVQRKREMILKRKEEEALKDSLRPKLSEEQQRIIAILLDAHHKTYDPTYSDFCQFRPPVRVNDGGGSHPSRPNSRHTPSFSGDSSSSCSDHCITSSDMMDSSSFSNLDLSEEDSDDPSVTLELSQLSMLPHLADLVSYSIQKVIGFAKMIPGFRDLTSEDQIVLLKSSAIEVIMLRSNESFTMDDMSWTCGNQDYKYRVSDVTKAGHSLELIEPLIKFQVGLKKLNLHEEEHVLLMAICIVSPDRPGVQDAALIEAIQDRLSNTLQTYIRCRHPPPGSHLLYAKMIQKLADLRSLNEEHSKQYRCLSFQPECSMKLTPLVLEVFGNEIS

| SMILES | outcome |
| --- | --- |
| CC(N)C12CC3CC(CC(C3)C1)C2 (stereo not given) | inactive |
| O=C1NC(=O)C2CC=CCC12 (stereo not given) | inactive |
| Cc1coc2ccccc2c1=O | inactive |
| CCOc1ccccc1OCC | inactive |
| N[C@@H](CCC(=O)O)C(=O)O | inactive |
| CC(=O)c1ccc2ccccc2c1 | inactive |
| CC(C)NNC(=O)c1ccncc1 | inactive |
| CC(C)C[C@@H](N)C(=O)O | inactive |
| CC1=NN(c2cccc(S(=O)(=O)O)c2)C(=O)C1 | inactive |
| CC(=O)c1ccccc1[N+](=O)[O-] | inactive |
| CC(=O)OCC(=O)[C@@]1(O)[C@H](C)C[C@H]2[C@@H]3CCC4=CC(=O)C=C[C@]4(C)[C@@]3(F)[C@@H](O)C[C@@]21C | inactive |
| OCCc1ccccn1 | inactive |
| CCCCCC(=O)OCCc1ccccc1 | inactive |
| CC(C)(C)OC(=O)c1cccc(N)c1 | inactive |
| CCOc1ccc2nc(S(N)(=O)=O)sc2c1 | inactive |
| C[C@@H]1CCC[C@H](C)N1 | inactive |
| c1coc(CNc2ncnc3nc[nH]c23)c1 | inactive |
| CCCc1ncc(C[n+]2ccccc2C)c(N)n1 | inactive |
| O=C(c1ccccc1)C1(O)CCCCC1 | inactive |
| CCCn1cc[n+](C)c1C | inactive |

| SMILES | outcome |
| --- | --- |
| NCCCC(N)(C(=O)O)C(F)F (stereo not given) | inactive |
| O=[N+]([O-])c1cncn1CCN1CCOCC1 | inactive |
| NC(CCC(=O)O)C(=O)O (stereo not given) | inactive |
| c1ccc(Cc2ccccc2)cc1 | inactive |
| Nc1ccn([C@@H]2O[C@H](CO)[C@@H](O)C2O)c(=O)n1 (stereo not given in full) | inactive |
| C=COCC1CCC(COC=C)CC1 (stereo not given) | inactive |
| c1ccc(CCc2ccccc2)cc1 | inactive |
| [K+] | inactive |
| Cc1ccc(-c2ncc(Cl)cc2-c2ccc(S(C)(=O)=O)cc2)cn1 | inactive |
| Nc1c2c(nc3c1CCC3)CCCC2 | inactive |
| COc1cc(C(=O)OC(COCCC(C)C)CN2CCOCC2)cc(OC)c1OC (stereo not given) | inactive |
| CCCCCCCCCCCCCCCCCCO | inactive |
| Cc1ncc(COP(=O)(O)O)c(C=O)c1O | inactive |
| C[C@H]1C[C@H]2[C@@H]3CCC4=CC(=O)C=C[C@]4(C)[C@H]3C(=O)C[C@]2(C)[C@@]1(O)C(=O)CO | inactive |
| CC(C)(C)C(=O)c1ccccc1 | inactive |
| CCC(=O)OCc1ccccc1 | inactive |
| CO[C@@]1(NC(=O)C(C(=O)O)c2ccc(O)cc2)C(=O)N2C(C(=O)O)=C(CSc3nnnn3C)CO[C@@H]21 (stereo not given in full) | inactive |
| CCOC(=O)c1cnc2c(cnn2CC)c1NN=C(C)C | inactive |
| CCO[Si](OCC)(OCC)c1ccccc1 | inactive |
| CCCC[N+](C)(CCCC)CCCC | inactive |

Source: PubChem BioAssay (Tox21)
